Here are results for 17 compounds from PubChem BioAssay (NCATS).

Results filed as inconclusive are left out. Calls of active or inactive are those of the source. Calls follow the shape of the full dose curve.

A short description of test [1]: Primary qHTS for inhibitors of SARS-S pseudo-typed particle cell entry (AID 1479145). Also: nearly all actives have a fitted effect of over 45% in size. As to activity change, negative = inhibition: % is scaled to controls: 0 for no effect and ±100 for the full control effect. Conditions: outcome: dose series up to 57.1 µM unless noted.
Test [2] in a line: Primary qHTS for Huh7 cytotoxicity: counterscreen for inhibitors of MERS-S pseudotyped particle cell entry (AID 1479147). As to activity change, negative = cytotoxicity: % is scaled to controls: 0 for no effect and ±100 for the full control effect. Conditions: outcome: dose series up to 57.1 µM unless noted. On the technique in general: In qHTS, concentration-response curves come from the screen itself.
A short description of test [3]: Primary qHTS for inhibitors of MERS-S pseudo-typed particle cell entry (AID 1479149). Also: nearly all actives have a fitted effect of over 60% in size. Conditions: outcome: dose series up to 57.1 µM unless noted.
Test [4] is described as follows: Primary qHTS for Vero E6 cytotoxicity: counterscreen for inhibitors of SARS-S pseudo-typed particle cell entry (AID 1479150). As to activity change, negative = cytotoxicity: % is scaled to controls: 0 for no effect and ±100 for the full control effect. Conditions: outcome: dose series up to 57.1 µM unless noted.
Test [5] is described as follows: Cytotoxicity counterscreen for inhibitors of SARS-CoV-2 cell entry (AID 1645845). Also: nearly all actives have a fitted effect of over 50% in size. As to activity change, negative = cytotoxicity: % is scaled to controls: 0 for no effect and ±100 for the full control effect. Conditions: outcome: dose series up to 57.1 µM unless noted. The method in brief: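 Expi293F/hACE2 cells seeded overnight; cpd pin-transferred in DMSO, 1 h preincubation, + media, 48 h 37 C 5% CO2; ATPLite 1step luminescence; normalized to cells and no cells.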
A general note: Counterscreens check selectivity or assay interference.

The nature of test [6]: Primary qHTS to identify inhibitors of SARS-CoV-2 cell entry (AID 1645846). Also: nearly all actives have a fitted effect of over 45% in size. Conditions: SARS-CoV-2 pseudovirus cell entry assay, luminescence; activity change, negative = inhibition: at 57.1 µM (top of the series) unless noted. Put shortly:
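Using luciferase-reporting pseudoviruses carrying Wuhan-Hu-1 spike, the screen tracks entry into stably ACE2-expressing cells over 48 hr. Activity is expressed relative to spike particles versus particles lacking any fusion protein.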

Consider `CC1(C)S[C@@H]2[C@@H](N3C(=O)[C@@H](c4ccccc4)NC3(C)C)C(=O)N2[C@H]1C(=O)O`, for which the Potency entry in test [1], in test [2], in test [3], in test [4] and in test [5] was “inactive” each time. Moreover, the activity change, negative = inhibition in test [6] was -21.4%.
For the compound `CC(C)(C)CC(=O)OCC(=O)[C@@]12OC(C)(C)O[C@@H]1C[C@H]1[C@@H]3CCC4=CC(=O)C=C[C@]4(C)[C@@]3(F)[C@@H](O)C[C@@]12C`, the Potency entry in test [1], in test [2], in test [3], in test [4] and in test [5] was “inactive” throughout. For the same compound, the activity change, negative = inhibition in test [6] is -18.4%.
`CC(=O)NC(C=O)C(O)C(O)[C@H](O)CO` (some centres not stated): the Potency entry in test [1], in test [2], in test [3], in test [4] and in test [5] was “inactive” each time. For the same compound, the activity change, negative = inhibition in test [6] was -0.156%.
As to `CN(C)/C(N)=N/C(=N)N`, the outcome in test [1], in test [2], in test [3], in test [4], in test [5] and in test [6] was “inactive [setting not given]” each time.
For `CO[C@H]1C[C@@H](O[C@@H]2/C(C)=C/C[C@@H]3C[C@@H](C[C@]4(CC[C@H](C)[C@@H](C5CCCCC5)O4)O3)OC(=O)[C@@H]3C=C(C)/C(=N/O)[C@H]4OC/C(=C\C=C\[C@@H]2C)[C@]43O)O[C@@H](C)[C@H]1O`, the Potency entry in test [1], in test [2], in test [3], in test [4], in test [5] and in test [6] was “inactive” throughout.
`CC(=O)OC1CCC2(C)C(=CCC3C2CCC2(C)C(c4cccnc4)=CCC32)C1` (configuration not stated): the Potency entry in test [1], in test [2], in test [3], in test [4] and in test [5] was “inactive” each time. For the same compound, the activity change, negative = inhibition in test [6] is -20%.
For `Cc1cc2nc3c(=O)[nH]c(=O)nc-3n(C[C@@H](O)[C@@H](O)[C@@H](O)COP(=O)(O)O)c2cc1C`, the activity change, negative = inhibition in test [1] is -30.5% [at 11.4 µM] (inactive); in test [6], -22.9% [at 11.3 µM]. The outcome in test [2] and in test [3] was “inactive [at 11.4 µM]” each time. Also, the values for the activity change, negative = cytotoxicity in test [4] and in test [5] were 1.24% [at 11.4 µM] (inactive) and 3.55% [at 11.3 µM] (inactive), respectively.
Turning to `CCOC(=O)CCC(=O)O[C@H]1[C@H](O[C@@H]2[C@@H](C)[C@H](O[C@H]3C[C@@](C)(OC)[C@@H](O)[C@H](C)O3)[C@@H](C)C(=O)O[C@H](CC)[C@@](C)(O)[C@H](O)[C@@H](C)C(=O)[C@H](C)CC2(C)O)O[C@H](C)C[C@@H]1N(C)C` (some centres not stated), the Potency entry in test [1], in test [2], in test [3], in test [4] and in test [5] was “inactive” in each case. In test [6], the activity change, negative = inhibition is -2.45%.
Regarding `CC1(O)CCC(C(C)(C)O)CC1` (configuration not stated), the Potency entry in test [1], in test [2], in test [3], in test [4], in test [5] and in test [6] was “inactive” each time.
As to `Nc1nc(CC(=O)Nc2ccc(CCNC[C@H](O)c3ccccc3)cc2)cs1`, the Potency entry in test [1], in test [2], in test [3], in test [4] and in test [5] was “inactive” each time. Moreover, the activity change, negative = inhibition in test [6] is -24.2%.
In the case of `COc1ccc(C[C@H](C)NC[C@@H](O)c2ccc(O)c(NC=O)c2)cc1`, the Potency entry in test [1], in test [2], in test [3], in test [4] and in test [5] was “inactive” in each case. Also, the activity change, negative = inhibition in test [6] is -27.6%.
As for `OC(CN1CCCCC1)c1cc(-c2ccccc2)on1` (configuration not stated), the Potency result in test [1], in test [2], in test [3], in test [4] and in test [5] was “inactive” throughout. In addition, the activity change, negative = inhibition in test [6] is -15.3%.
For `C=CC1=C(C(=O)O)N2C(=O)[C@@H](NC(=O)/C(=N\OCC(=O)O)c3csc(N)n3)[C@H]2SC1`, the Potency entry in test [1], in test [2], in test [3], in test [4] and in test [5] was “inactive” throughout. In addition, the activity change, negative = inhibition in test [6] was -7.67%.
In the case of `NC(N)=NCCC[C@@H](N)C(=O)N[C@@H](CCCN=C(N)N)C(=O)N1CCC[C@H]1C(=O)N1C[C@H](O)C[C@H]1C(=O)NCC(=O)N[C@@H](Cc1cccs1)C(=O)N[C@@H](CO)C(=O)N1Cc2ccccc2C[C@@H]1C(=O)N1[C@H](C(=O)N[C@@H](CCCN=C(N)N)C(=O)O)C[C@@H]2CCCC[C@@H]21`, the Potency entry in test [1], in test [2], in test [3], in test [4], in test [5] and in test [6] was “inactive” in each case.
Consider `O=c1c2c(c1=O)N(CCP(=O)(O)O)CCCN2`, for which the Potency result in test [1], in test [2], in test [3], in test [4] and in test [5] was “inactive” throughout. The activity change, negative = inhibition in test [6] is 3.47% [at 114 µM].
As to `CC(=O)OCC(=O)[C@@]12OC3(CCCC3)O[C@@H]1C[C@H]1[C@@H]3CCC4=CC(=O)C=C[C@]4(C)[C@@]3(F)[C@@H](O)C[C@@]12C`, the Potency result in test [1], in test [2], in test [3], in test [4], in test [5] and in test [6] was “inactive” each time.
As to `C=C1CC[C@H](O)C/C1=C\C=C1/CCC[C@]2(C)[C@@H]([C@H](C)CC[C@H](O)C(C)(C)O)CC[C@@H]12`, the Potency result in test [1], in test [2], in test [3], in test [4] and in test [5] was “inactive” each time. For the same compound, the activity change, negative = inhibition in test [6] is -14.2%.
